Source: PubChem BioAssay AID2570 (National Center for Advancing Translational Sciences (NCATS), 2010)
Records with an inconclusive call do not appear. Values without a mark were called inactive. Calls come from the whole dose curve; as a rule, active = well fitted curve in the direction sought with a large enough effect; inconclusive = small, poorly fitted or top-dose-only effect, or another doubt; inactive = no such curve, though single readings can be large or run the other way.

Target: Vasopressin V1b receptor (Homo sapiens) (UniProt P47901)
Sequence (P47901 whole entry, looked up): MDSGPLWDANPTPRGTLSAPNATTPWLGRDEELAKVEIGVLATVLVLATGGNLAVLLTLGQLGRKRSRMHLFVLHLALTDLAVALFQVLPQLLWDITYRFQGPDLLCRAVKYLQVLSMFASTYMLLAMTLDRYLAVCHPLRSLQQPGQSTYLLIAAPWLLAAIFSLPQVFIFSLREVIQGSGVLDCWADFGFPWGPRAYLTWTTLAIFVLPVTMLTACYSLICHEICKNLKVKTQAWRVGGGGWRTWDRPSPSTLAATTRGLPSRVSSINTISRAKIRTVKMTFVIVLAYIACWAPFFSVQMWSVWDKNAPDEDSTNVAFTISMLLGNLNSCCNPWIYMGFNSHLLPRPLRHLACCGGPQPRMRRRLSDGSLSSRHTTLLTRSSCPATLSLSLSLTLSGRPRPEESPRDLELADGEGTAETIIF
Test: Counterscreen Concentration-Response Assay for Antagonists of the Neuropeptide S Receptor: Vasopressin Receptor Calcium Signal Transduction
Details: CHO-AVPR1B, vasopressin-stimulated calcium fluorescence, FDSS
Excerpt: NIH Chemical Genomics Center [NCGC] NIH Molecular Libraries Probe Production centers Network [MLPCN] MLPCN Grant: X01-DA026210-01 Assay Submitter (PI): Heilig, Markus Alexander NCGC Assay Overview: Neuropeptide S receptor (NPSR), previously known as GPR154, is a recently de-orphanized G protein coupled receptor. Its endogenous ligand is the 20 amino acids peptide Neuropeptide S (NPS). […] NPS and its receptor are found in various tissues. Specifically they are highly expressed in brain areas that have been implicated in modulation of arousal, stress and anxiety. […] This change in intracellular calcium can be detected using a calcium indicator dye on a calcium imaging plate reader system (FDSS). […]
NCGC Assay Protocol Summary: A Chinese hamster ovary (CHO) cell line stably expressing human vasopressin receptor (AVPR1B) was maintained in F-12 Kaighn's media (Invitrogen, Carlsbad, CA, 21127) supplemented with 10 % FBS, 100 units/ml penicillin, 100 ug/ml streptomycin and 250 ug/ml geneticin at 37C, 5% CO2 in a humidified atmosphere. […] The assay was performed on a FDSS-7000 kinetic plate reader in 1536-well format. The maximums of kinetic fluorescence responses were converted into text files using the instrument's software data export utility. […] AC50 values were determined from concentration-response data modeled with the standard Hill equation. […]

Cc1c(P(=S)(c2ccccc2)c2ccccc2)[n+]2ccccc2n1C
max response: 7.72%
